Tested on: T1, MEK3
T1 construct: gene MAP2K3
Details: concentration: 1 μM,replicates: in singlicate; n = 1
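Note: KINOMEscan kinase panel screen.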

| SMILES | %Inh |
| --- | --- |
| Cl.Nc1n[nH]c2cc(-c3ccccn3)ccc12 [GSK2189892] | 0% |
| Cn1ccc2ncnc(Oc3ccc(NC(=O)Nc4cnn(C(C)(C)C)c4)c(Cl)c3)c21 | 3% |
| Cn1ccc2ncnc(Oc3ccc(NC(=O)Nc4cncc(C(F)(F)F)c4)c(Cl)c3)c21 | 0% |
| CCN1CCN(CCCC(=O)Nc2n[nH]c3nc(-c4ccc(O)cc4)c(Br)cc23)CC1 [SB-731579] | 15% |
| CC(C)c1nc(-c2cccc(NS(=O)(=O)c3ccccc3)c2)c(-c2ccnc(Nc3ccc4c(c3)CN(C)CC4)n2)s1 [GSK1649598] | 17% |
| C[C@@H]1CNc2c(sc3ccc4nc(-c5ccncc5)ccc4c23)C(=O)N1 | 13% |
| COc1cccc(OC)c1C(=O)Nc1cccc(-c2nn3ccccc3c2-c2ccnc(Nc3cccc(F)c3)n2)c1 [GSK361065] | 30% |
| Cc1cccc(-c2nc(Nc3ccncc3)c3sccc3n2)n1 [GW869641] | 32% |
| c1ccc(Oc2ccc(Nc3ccnc4ccc(-c5ccccn5)cc34)cc2)cc1 [GW407034] | 0% |
| C[C@@H](Oc1cc(-n2cnc3cc(-c4cnn(C)c4)ccc32)sc1C(N)=O)c1ccccc1Cl [GSK580432] | 0% |
| CS(=O)(=O)c1cccc(CNc2nc(Nc3ccc4c(c3)[C@@H]3C[C@@H]4CNC3=O)ncc2C(F)(F)F)c1 | 75% |
| COc1cccc(CNC(=O)NC2CCN(c3ccnc(Nc4cc(OC)c(OC)c(OC)c4)n3)C2)c1 (centres unmarked) [GSK1379765] | 15% |
| Cc1nnc(-c2ccc3occ(-c4ccc(S(C)=O)cc4)c3n2)o1 (centres unmarked) | 0% |
| COc1cc2ncn(-c3cc(OCC4CCCCC4)c(C(N)=O)s3)c2cc1OC [GSK204559] | 9% |
| CC(=O)Nc1nc2cnc(Nc3cc(NC(=O)c4cccc(CC(C)(C)C#N)c4)ccc3C)nc2s1 | 0% |
| CN(c1ccc2c(c1)nc(NCc1ccc(F)cc1)n2C)c1ccnc(Nc2ccc(CS(C)(=O)=O)cc2)n1.Cl [GW813244] | 27% |
| Cc1ccc(C(=O)Nc2ccc(Oc3ccc4nc(NC(=O)C5CC5)cn4c3)c(F)c2)c(=O)n1-c1ccccc1 | 0% |
| COc1cc2c(Nc3ccc(NC(=O)c4ccccc4)cc3)ncnc2cc1OCCCN1CCOCC1 [GSK301329] | 0% |
| N#Cc1cccc(C(=O)NC2CCN(c3ccnc(Nc4ccc(F)cc4)n3)C2)c1 (centres unmarked) [GSK1379708] | 0% |
| O=C(NOCC1CC1)c1cc(Br)c(F)c(F)c1Nc1ccc(I)cc1Cl | 15% |
| COc1cc2nccc(Nc3ccc(Oc4ccccc4)cc3)c2cc1OC.Cl [GI261656] | 0% |
| O=C(Nc1cccc(C(F)(F)F)c1)c1cccc(Oc2ccc3nccn3n2)c1 | 6% |
| CN(c1ccccc1CNc1nc(Nc2ccc3c(c2)CC(=O)N3)ncc1C(F)(F)F)S(C)(=O)=O | 93.1% |

Reference: article PMC5540273 (PLoS ONE, 2017)
